Assay [1] deals with human Vitamin D Receptor (VDR), VDR (gene 7421) (UniProt P11473). The assay can be described thus: ATG_VDR_TRANS: Attagene TRANS-FACTORIAL HepG2 Assay for human Vitamin D Receptor (VDR) (AID 2283022). The procedure, abridged:
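HepG2 cells were transiently transfected with GAL4-UAS reporter units and a chimeric VDR-Gal4 construct, then dosed for 24 hours. Reporter mRNA was quantified by RT-PCR, fluorescent labeling, HpaI digestion and capillary electrophoresis; gain of signal analysed vs DMSO.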

Assay [2] in a line: BSK_3C_SRB: Viability Assessment in the BioMAP Diversity Plus: 3C Assay (AID 2283023; active = hit-call score of the fitted dose curve at least 0.9, where 1 is the maximum; inactive = score below 0.9;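 note: fitted both ways against DMSO so a hit may be signal rise or drop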). As to conditions: primary human endothelial cells (HUVEC). Put shortly: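 Human umbilical vein endothelial cells in the 3C system, treated 24 h. Total protein measured by 0.1% sulforhodamine B staining after 10% TCA fixation, read at 560 nm; bidirectional fit versus DMSO.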
Read-out in assay [3]: Matrix Metallopeptidase 1 (MMP1), MMP1 (gene 4312)
Nature of the assay: BSK_BE3C_MMP1: BioMAP Diversity Plus: BE3C Assay for Matrix Metallopeptidase 1 (MMP1) Biomarker Activity (AID 2283024; active = hit-call score of the fitted dose curve at least 0.9, where 1 is the maximum; inactive = score below 0.9). As to conditions: primary human bronchial epithelial cells; actives raise or lower the signal. The procedure, abridged:
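Human primary bronchial epithelial cells (BE3C system) dosed for 24 h; MMP-1 quantified by ELISA. Bidirectional fit against DMSO; cytotoxicity tracked in parallel cultures by SRB total-protein staining.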

Assay [4] in a line: BSK_3C_Vis: BioMAP Diversity Plus: 3C Assay for Morphology Visualization (AID 2283025; active = hit-call score of the fitted dose curve at least 0.9, where 1 is the maximum; inactive = score below 0.9;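 note: fitted both ways so gain or loss versus DMSO counts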;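 for AC50: light microscopy image of cell morphology used as background control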). The settings on record: primary human endothelial cells (HUVEC). The procedure, abridged:
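Human umbilical vein endothelial cell morphology was inspected by light microscopy 24 h after chemical dosing; scored bidirectionally relative to DMSO.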

Read-out in assay [5]: Pselectin, SELP (gene 6403)
The assay can be described thus: BSK_4H_Pselectin: BioMAP Diversity Plus: 4H Assay for Pselectin Biomarker Activity (AID 2283026; active = hit-call score of the fitted dose curve at least 0.9, where 1 is the maximum; inactive = score below 0.9). The settings on record: primary human endothelial cells (HUVEC); actives raise or lower the signal. The procedure, abridged:
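Primary human umbilical vein endothelial cells were treated 24 h, and cell-surface P-selectin was then quantified by ELISA. Bidirectional fit versus DMSO; cytotoxicity checked in parallel cultures by SRB total-protein staining.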

The nature of assay [6]: BSK_4H_SRB: Viability Assessment in the BioMAP Diversity Plus: 4H Assay (AID 2283027; active = hit-call score of the fitted dose curve at least 0.9, where 1 is the maximum; inactive = score below 0.9;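 note: cells exposed to compound for 24 h before staining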;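 for AC50: curves fitted both ways versus DMSO so AC50 may be loss or gain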). The settings on record: primary human endothelial cells (HUVEC). The procedure, abridged: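 Human umbilical vein endothelial cells were dosed with chemical and, after 24 h, fixed with 10% TCA, stained with 0.1% sulforhodamine B, and read at 560 nm to give total protein as a cytotoxicity measure. Bidirectional fitting relative to DMSO control.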

Assay [7] can be described thus: BSK_BE3C_SRB: Viability Assessment in the BioMAP Diversity Plus: BE3C Assay (AID 2283028; active = hit-call score of the fitted dose curve at least 0.9, where 1 is the maximum; inactive = score below 0.9;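 for AC50: fitted both ways so AC50 may mark signal gain or loss versus DMSO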). The settings on record: primary human bronchial epithelial cells. The procedure, abridged: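 Human bronchial epithelial primary cells in confluent culture, 24 h after chemical dosing; total protein by 0.1% SRB staining after 10% TCA fixation, read at 560 nm. Bidirectional fitting versus DMSO baseline.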

Read-out in assay [8]: Thrombomodulin, THBD (gene 7056)
Nature of the assay: BSK_3C_Thrombomodulin: BioMAP Diversity Plus: 3C Assay for Thrombomodulin Biomarker Activity (AID 2283029; active = hit-call score of the fitted dose curve at least 0.9, where 1 is the maximum; inactive = score below 0.9). As to conditions: primary human endothelial cells (HUVEC); actives raise or lower the signal. Put shortly: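 Human umbilical vein endothelial cells were exposed to chemicals for 24 h; cell-surface thrombomodulin quantified by ELISA, with bidirectional fitting against DMSO baseline.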

Read-out in assay [9]: Urokinase-type plasminogen activator receptor (uPAR), PLAUR (gene 5329)
The assay can be described thus: BSK_4H_uPAR: BioMAP Diversity Plus: 4H Assay for Urokinase-type plasminogen activator receptor (uPAR) Biomarker Activity (AID 2283030; active = hit-call score of the fitted dose curve at least 0.9, where 1 is the maximum; inactive = score below 0.9). As to conditions: primary human endothelial cells (HUVEC); actives raise or lower the signal. Put shortly:
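Human umbilical vein endothelial cells in the 4H system, 24 h after chemical dosing. Cell-surface uPAR measured by ELISA, fitted in both directions versus DMSO; cytotoxicity checked by SRB total protein in parallel cultures.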

Read-out in assay [10]: Vascular endothelial growth factor receptor 2 (Homo sapiens) (UniProt P35968)
The assay can be described thus: BSK_4H_VEGFRII: BioMAP Diversity Plus: 4H Assay for Vascular endothelial growth factor receptor 2 (VEGFR2) Biomarker Activity (AID 2283031; active = hit-call score of the fitted dose curve at least 0.9, where 1 is the maximum; inactive = score below 0.9). As to conditions: primary human endothelial cells (HUVEC); actives raise or lower the signal. Put shortly: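 Primary human umbilical vein endothelial cells (4H system), 24 h exposure; cell-surface VEGFR2 measured by ELISA. Bidirectional fitting versus DMSO; cytotoxicity checked in parallel by SRB total-protein staining.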

SMILES strings stand for the structures. Results filed as inconclusive are left out. The source made the active and inactive calls. Rule for the calls, unless noted: active = hit-call score of the fitted dose curve at least 0.9, where 1 is the maximum; inconclusive = response in the unintended direction; inactive = score below 0.9.

human Vitamin D Receptor (VDR), VDR (gene 7421), sequence (P11473 whole entry, looked up, the tested form may be a part): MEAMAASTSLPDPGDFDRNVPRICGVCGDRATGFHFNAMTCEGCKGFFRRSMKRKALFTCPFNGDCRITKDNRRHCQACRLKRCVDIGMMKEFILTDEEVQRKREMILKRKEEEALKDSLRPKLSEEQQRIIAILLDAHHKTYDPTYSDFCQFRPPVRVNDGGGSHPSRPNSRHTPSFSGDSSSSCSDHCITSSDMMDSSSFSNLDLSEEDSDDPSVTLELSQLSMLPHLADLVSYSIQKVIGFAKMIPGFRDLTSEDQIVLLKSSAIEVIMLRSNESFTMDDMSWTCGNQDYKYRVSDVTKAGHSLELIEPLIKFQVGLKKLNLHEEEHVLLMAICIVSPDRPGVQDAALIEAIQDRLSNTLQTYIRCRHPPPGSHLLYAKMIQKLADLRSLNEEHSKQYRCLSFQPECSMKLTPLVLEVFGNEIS

For the compound `C=C(C)C(=O)OCCOc1ccccc1`, in [1], the compound was classed as inactive.

In the case of `CC(=O)c1ccc2c(c1)CCCC2`, the outcome in assay [1] was inactive.

Consider `CCC(C)OC(=O)c1ccc(O)cc1` (stereo unspecified), for which the outcome in assay [1] was inactive.

On to `CCC(C)C=O` (stereo unspecified), for which, in [1], the compound was called inactive.

In the case of `O=S(=O)(O)CC(O)CCl` (stereo unspecified), the outcome in assay [1] was inactive.

As for `CN(C)CCCN(C)C`, the compound was called inactive in [1].

Turning to `C1=Cc2ccccc2C1`, the outcome in assay [1] was inactive.

With `c1ccc(CNCc2ccccc2)cc1`, the compound was classed as inactive in [1].

Regarding `O=C(c1ccccc1)C1CCC1`, the outcome in assay [1] was inactive.

For the compound `O=C1CCCCCN1SSN1CCCCCC1=O`, in [1], the compound was classed as inactive.

Take `C[Si](C)(CCCN)O[Si](C)(C)CCCN`: the result in [1] was inactive.

For `Nc1nc2ccccc2[nH]1`, in [1], the compound was called inactive.

`O=C(O)CCCCCCCCCC(=O)O`: the call in [1] was inactive.

In the case of `CC(C)c1ccc2c(c1)CC[C@H]1[C@](C)(CN)CCC[C@]21C`, in assay [1], the compound was called inactive.

As to `CC(C)=CCC/C(C)=C\C#N`, the call in [1] was inactive.

On to `OC1CCCC1`, for which the result in assay [1] was inactive.

In the case of `C(=CC=Nc1ccccc1)C=CNc1ccccc1`, the call in [1] was inactive.

As for `COc1c2ccoc2cc2oc(=O)ccc12`, the compound was classed as inactive in assay [1].

Consider `CC[C@H]1OC(=O)[C@H](C)[C@@H](O[C@H]2C[C@@](C)(OC)[C@@H](O)[C@H](C)O2)[C@H](C)[C@@H](O[C@@H]2O[C@H](C)C[C@H](N(C)C)[C@H]2O)[C@](C)(O)C[C@@H](C)C(=NOCOCCOC)[C@H](C)[C@@H](O)[C@]1(C)O`, for which, in [1], the compound was classed as inactive.

As to `CC=CC(=O)N(CC)c1ccccc1C`, in [1], the compound was called inactive.

Consider `NCCCN1CCN(CCCN)CC1`, for which the call in [1] was inactive.

Regarding `O=c1cc(-c2ccccc2)oc2ccccc12`, in assay [1], the compound was classed as inactive.

Turning to `CCCCCCCCCCOS(=O)(=O)O`, in assay [1], the call was inactive.

Consider `C=C(C)[C@@H]1CCC2=CCC[C@@H](C)[C@]2(C)C1`, for which the compound was called inactive in assay [1].

Regarding `O=C(O)CC(C(=O)O)C(CC(=O)O)C(=O)O` (stereo unspecified), the call in [1] was inactive.

With `COc1ccc(C(Cl)=C(c2ccc(OC)cc2)c2ccc(OC)cc2)cc1`, the compound was classed as inactive in assay [1].

On to `Oc1ccc(Cl)cc1Cc1cc(Cl)ccc1O`, for which the compound was classed as inactive in assay [1].

`CC(=O)C=CC1C(C)=CCC(C)C1(C)C` (stereo unspecified): in [1], the outcome was inactive.

As for `C=C(C)C(=O)OCCO`, the outcome in [1] was inactive.

For `Cc1cccc(C(=O)O)c1`, the compound was classed as inactive in [1].

As to `CC=CC(F)(F)C(F)(F)C(F)(F)F`, in [1], the compound was classed as inactive.

As for `O=C(O)c1cc(Cl)cc([N+](=O)[O-])c1Cl`, the call in assay [1] was inactive.

Take `CCCCCCCC/C=C\CCCCCCCC(=O)OCCO`: in assay [1], the compound was classed as inactive.

For the compound `COC(=O)c1sccc1S(N)(=O)=O`, the compound was classed as inactive in [1].

Regarding `O=C(/C=C/C=C/c1ccc2c(c1)OCO2)N1CCCCC1`, the result in assay [1] was inactive.

For `CCCOCCOCCOCCO`, the compound was classed as inactive in [1].

As for `CC=C1CC2C=CC1C2` (stereo unspecified), the outcome in [1] was inactive.

With `O=C(C(Cl)Cl)N1CCOC12CCCCC2`, the outcome in assay [1] was inactive.

For `C=C(C)c1cccc(C(C)(C)N=C=O)c1`, the call in assay [1] was inactive.

`c1cc(C(c2ccc(OCC3CO3)cc2)C(c2ccc(OCC3CO3)cc2)c2ccc(OCC3CO3)cc2)ccc1OCC1CO1` (stereo unspecified): the result in [1] was inactive.

On to `CC(C)(C)C(=O)CCc1ccc(Cl)cc1`, for which the compound was called inactive in assay [1].

Regarding `COC(=O)/C=C/C(C)=C\C=C\C(C)=C\C=C\C=C(C)\C=C\C=C(C)\C=C\C(=O)O`, in assay [1], the compound was called inactive.

Turning to `CCOC(F)(F)C(F)(F)C(F)(F)C(F)(F)F`, in assay [1], the compound was called inactive.

`CCCCC(CC)CCC(CC(C)C)OS(=O)(=O)O` (stereo unspecified): the outcome in [1] was inactive.

For the compound `O=C1CCCC1`, the compound was called inactive in [1].

As for `CC(CC=O)c1ccccc1` (stereo unspecified), the compound was classed as inactive in assay [1].

Take `OCCc1ccncc1`: the compound was classed as inactive in [1].

`CC1(C)O[C@@H]2C[C@H]3[C@@H]4C[C@H](F)C5=CC(=O)C=C[C@]5(C)[C@@]4(F)[C@@H](O)C[C@]3(C)[C@]2(C(=O)CO)O1`: the call in assay [1] was inactive.

For the compound `CCO[Si](CCCN=C=O)(OCC)OCC`, the compound was called inactive in assay [1], in assay [2], in assay [3], in assay [4], in assay [5] and in assay [6]. Further, the result in assay [7], in assay [8], in assay [9] and in assay [10] was inactive.

Turning to `CCOC(=O)c1ccc(N(C)C)cc1`, the call in [1] was inactive.

Consider `COCCOCCOCCOCCOC`, for which, in assay [1], the compound was called inactive.

On to `CCOC(=O)N1CCC(=C2c3ccc(Cl)cc3CCc3cccnc32)CC1`, for which the compound was called inactive in assay [1].

With `ON(Cc1ccccc1)Cc1ccccc1`, in assay [1], the compound was classed as inactive.

For `CC(C)COC(=O)C=Cc1ccccc1`, in assay [1], the result was inactive.

In the case of `CC(=O)OCc1ccco1`, in assay [1], the compound was classed as inactive.

`O=[N+]([O-])C1(Br)COCOC1`: the compound was called inactive in [1].

Take `O=C1c2cccc(O)c2C(=O)c2c(O)cc(CO)cc21`: the result in assay [1] was inactive.

As to `CCCCCCCCCCCCCCCC[N+](C)(C)CC`, the result in assay [1] and in [9] was inactive. Moreover, the AC50 in [2] was 697 nM (active); in [3] it was 3200 nM (active); in assay [4], 533 nM (active); in assay [5], 6200 nM (active); in assay [6], 1570 nM (active); in assay [7] it was 5120 nM (active). The concentration at half-maximal activity (AC50) in assay [8] is 2350 nM (active).

Regarding `COCC(C)N` (stereo unspecified), the compound was called inactive in assay [1].

(Values after PubChem BioAssay (EPA / NIEHS).)
